Inhibition data for 95 molecules are collected here from PubChem BioAssay AID1825 (The Scripps Research Institute Molecular Screening Center, 2009).

The campaign covered roughly 290,000 compounds. About 2,300 (0.79%) were called active. Rule as the data show it: active = inhibition above about 22%; inactive = the rest. This excerpt belongs to a sample that is enriched for actives.

The assay is described as follows: cytotoxicity in IEC-6 intestinal epithelial cells, primary screen, cytotoxicity control for KLF5 inhibitor project, cell-based, luminescence (AID 1825).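 Also: 0% = plate median of test compound wells and 100% = cytotoxic reference compound wells.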 The following applies: IEC-6 cytotoxicity, luminescence viability; at 5 µM; active compounds read high.
As a reminder, the inhibition is the change of the read-out against control, counted positive when it falls. As for `O=C(COC(=O)c1cc(S(=O)(=O)N2CCCCC2)ccc1Cl)NCc1ccco1`, the inhibition was 6.2% (inactive).
In the case of `COCCN1C(=O)N(c2ccc(Cl)cc2)C(=O)C1CC(=O)Nc1cc(OC)cc(OC)c1` (stereo not given) it was -2.6% (inactive); in that of `COc1ccc(C(=O)c2c(C)c(CCC#N)n3ccccc23)c(OC)c1`, -1.3% (inactive); in that of `CCC(=C/c1sc2ccc3ccccc3c2[n+]1C)/C=C1\Sc2ccc3ccccc3c2N1C`, 32.2% (active).
The value for `CN(CCc1ccccn1)C1CCCN(S(=O)(=O)c2ccccc2Cl)C1` (stereo not given) was 5.5% (inactive).
Consider `CC1CC(C)CN(C(=O)CCNC(=O)Cn2cnc3ccccc3c2=O)C1` (stereo not given), for which the inhibition was 0.9% (inactive).
In the case of `CSc1nnc2ccc(-c3ccc(C)cc3)nn12`, the inhibition was 23.2% (active).
Turning to `Cc1ccccc1NCC(=O)N/N=C\c1ccc([N+](=O)[O-])s1`, the inhibition is -4.9% (inactive).
The value for `Cc1ccc(CS(=O)(=O)c2ncc(Cl)c(C(=O)Nc3nnc(C)s3)n2)cc1` was 83.7% (active); that for `CSc1ccc(/C=N\NC(=O)COc2ccc(Cl)cc2Br)cc1` was 7.1% (inactive).
`Cc1oc2cc3oc(=O)ccc3cc2c1C`: the inhibition is 3.1% (inactive).
For `O=C(Nc1cccc2cccnc12)c1cccc(Cl)c1`, the inhibition is 7.6% (inactive).
The value for `CC1(C)CC(N2CCN(C(c3ccccc3)c3ccccc3)CC2)=CC(=[N+]2CCCCC2)C1` was 30.6% (active).
As to `CC(=O)NCCNC(=O)c1cc(-c2cccc3ccccc23)nc2ccccc12`, the inhibition is 4.3% (inactive).
As to `COc1ccccc1-c1nnc(NC(=O)c2ccc3ncsc3c2)o1`, the inhibition is 22.8% (active).
The value for `CCOC(=O)c1csc(CCNC(=O)c2oc3c(Cl)cc(C)cc3c2C)n1` was -2.4% (inactive); that for `Cn1nccc1C(=O)NC1CCCc2c1cnn2-c1ccccc1F` (stereo not given) was 25.7% (active).
On to `COc1ccc(-n2nnnc2-c2nc3ccccc3s2)cc1`, for which the inhibition was -9% (inactive).
The value for `CCOC(=O)C(=Cc1ccccc1OC)C(=O)OCC` was -0.6% (inactive).
Consider `O=C(Nc1ccc(Br)cn1)c1ccc([N+](=O)[O-])o1`, for which the inhibition is 16.7% (inactive).
Regarding `COc1cc(Br)c(-c2sc(Nc3ccccc3)n[n+]2-c2ccccc2)cc1OC`, the inhibition is -5.7% (inactive).
Turning to `Cc1cccc(N2C(=O)N3[C@H](c4ccc(F)cc4)[C@@H]4C(=O)N(C5CCCCC5)C(=O)[C@@H]4[C@]3(Cc3ccccc3)C2=O)c1`, the inhibition was -6% (inactive).
`COc1ccc(Oc2c(Cl)cnn(-c3ccccc3)c2=O)cc1`: the inhibition was 1.3% (inactive).
The value for `Cn1nccc1C(=O)NC1CCCc2c1cnn2-c1ccc(F)cc1F` (stereo not given) was 31% (active).
The value for `COC(=O)C(C)Sc1nc2c(c(=O)n(C)c(=O)n2C)n1Cc1cccc(C)c1` (stereo not given) was -2.6% (inactive); that for `CN1C(=O)[C@H]2[C@@H](C3CC3)N3C(=O)CN(Cc4ccccc4)C(=O)[C@@]3(C)[C@H]2C1=O` was -1.7% (inactive); that for `Cc1cc(C(=O)NC2CC(C)(C)Cc3c2cnn3-c2ccccc2)n[nH]1` (stereo not given) was 7.1% (inactive).
On to `COc1ccc(-c2cc(C(F)(F)F)nc(SCC(=O)Nc3ccc4c(c3)OCO4)n2)cc1OC`, for which the inhibition was 3% (inactive).
`O=C(O)CN1CCN(C(c2ccccc2)c2ccccc2)CC1`: the inhibition is -7.1% (inactive).
As for `CCOc1cccc(-n2nnnc2-c2ccc(OC)cc2)c1`, the inhibition was 58.4% (active).
Take `Cc1ccc(C)c(Cn2cnc3c(oc4ccccc43)c2=O)c1`: the inhibition is 19.8% (inactive).
With `Cc1cccc(N2C(=O)c3cccnc3C2=O)c1`, the inhibition is 3.1% (inactive).
As to `CCC(C)(C)NC(=O)/C=C/c1cc(OC)c(OC)c(S(=O)(=O)N2CCc3ccccc32)c1`, the inhibition was -0.4% (inactive).
The value for `CCCCNc1nc2c(c(=O)n(C)c(=O)n2C)n1Cc1cccc(OC)c1` was 25.1% (active); that for `COC(=O)c1ccc(S(=O)(=O)N2CCc3ccccc3C2)cc1` was 1.8% (inactive); that for `O=S(=O)(Cc1nnnn1-c1ccccc1)c1ccccc1` was 1.5% (inactive).
Take `CCOc1ncccc1C(=O)NCCc1ccc(OC)cc1`: the inhibition was 22% (active).
Regarding `Cc1cc(Nc2ccc(Cl)cc2)nc(N2CCOCC2)n1`, the inhibition is 11.5% (inactive).
In the case of `CCOc1ccc(NC(=O)CC(Cc2ccc(Cl)cc2)C(=O)O)cc1` (stereo not given) it was 5.3% (inactive); in that of `CCN(C(=O)C1CCCN(c2nc(-c3ccc(OC)cc3)no2)C1)c1ccc(OC)cc1` (stereo not given), -1.6% (inactive); in that of `Cc1ccc(Oc2ccc3c(c2)C(=O)N(c2cccc4cccnc24)C3=O)cc1`, 25.8% (active).
In the case of `Cc1cccc2sc(N(CCCN(C)C)C(=O)CCS(=O)(=O)c3ccccc3)nc12` it was 11.3% (inactive); in that of `Cc1cc(C(=O)N/N=C\C(Br)=C\c2ccccc2)c(C)o1`, 11.7% (inactive).
Consider `C/C(=N\NC(=O)c1ccccc1F)c1ccccn1`, for which the inhibition was 29.2% (active).
As for `COc1ccc(/C=N/Nc2nc3ccccc3c(=O)[nH]2)cc1`, the inhibition was 1.1% (inactive).
The value for `O=C(Nc1ccccc1Cl)/C(Cl)=C(\Cl)S(=O)c1ccccc1` (stereo not given) was 96.8% (active); that for `O=C(c1cc2sccc2n1Cc1ccc(F)cc1)N1CCc2ccccc21` was 1.8% (inactive).
Turning to `COc1ccc2oc(=O)cc(-c3cc4ccccc4o3)c2c1`, the inhibition is 2.8% (inactive).
In the case of `O=C(Nc1ccccc1Cl)Nc1cccc2cccnc12` it was 3.4% (inactive); in that of `CCN(CC)CCN1C(=O)C(=O)/C(=C(/O)c2cnn(-c3ccccc3)c2C)C1c1cccs1` (stereo not given), 3.3% (inactive); in that of `Cc1cccc(C(=O)N2CCN(S(=O)(=O)N3CCCCC3)CC2)c1`, -0.2% (inactive).
Regarding `CCn1cc(/C=C(\NC(=O)c2cc(OC)c(OC)c(OC)c2)C(=O)N2CCN(C)CC2)c2ccccc21`, the inhibition is 6.9% (inactive).
For `CCOc1ccccc1NC(=O)Cn1nnc(C(=O)NCc2cccs2)c1N`, the inhibition is 84.2% (active).
In the case of `O=C(O)c1cc([N+](=O)[O-])c(Nc2cccc3ccccc23)c([N+](=O)[O-])c1`, the inhibition is 4.7% (inactive).
The value for `O=C(NCCc1ccccn1)c1cccnc1Oc1ccc(Cl)cc1` was 5% (inactive); that for `Cc1ccc(C(=O)CCC(=O)N(C)CC(=O)Nc2c(Cl)cccc2Cl)cc1` was 1.7% (inactive); that for `CN1C2CCC1CC(NC(=O)c1ccc([N+](=O)[O-])cc1)C2` (stereo not given) was 5% (inactive).
As for `O=C(NCc1ccccc1)C(c1ccco1)N(C(=O)c1csnn1)c1ccccc1F` (stereo not given), the inhibition is 0.2% (inactive).
As for `CCOC(=O)C1=C(N)N2C(=O)C(C)SC2=C(C(=O)OCC)C1c1cc(OC)c(OC)c(OC)c1` (stereo not given), the inhibition was 25.5% (active).
Turning to `COc1ccccc1C1C2=C(COC2=O)Nc2cc3c(cc21)OCO3` (stereo not given), the inhibition is 92.2% (active).
In the case of `Cc1nn(CCCC(=O)NCc2ccccc2Cl)c(=O)c2nccn12` it was -5.6% (inactive); in that of `CC(C)CC(=O)N1CCN(Cc2ccccc2Br)CC1`, 1.6% (inactive); in that of `COc1cccc2sc(N(CCCN(C)C)C(=O)C(c3ccccc3)c3ccccc3)nc12`, 3.5% (inactive).
In the case of `Cc1ccc(-c2csc(NC3OC(=O)c4ccccc43)n2)cc1` (stereo not given) it was 34.7% (active); in that of `COC(=O)CNC(=O)c1ccccc1F`, -2.1% (inactive).
Turning to `C/C(=N\NC(=O)CNc1cccc2ccccc12)c1ccc(Br)s1`, the inhibition is 0.2% (inactive).
In the case of `COc1ccc(CS(=O)/C(Cl)=C(/Cl)C(=O)Nc2ccc(OC)nc2)cc1` (stereo not given) it was 102% (active); in that of `O=C(N/N=C/c1c[nH]c2ccccc12)c1cc2ccccc2o1`, 12.6% (inactive); in that of `CCSc1ncc(Cl)c(C(=O)Nc2cc(C)ccc2C)n1`, 5.4% (inactive).
As to `Cc1cccc(Nc2nc(-c3ccccc3)cs2)n1`, the inhibition is 5.9% (inactive).
Regarding `COc1cc2c(cc1OC)CN(C(=O)c1cc(=O)c3ccccc3o1)CC2`, the inhibition is 18.2% (inactive).
In the case of `O=C(NCCCn1ccnc1)c1cc(Br)c(Br)s1`, the inhibition was -4.3% (inactive).
In the case of `Cc1nc(Cl)c2oc3ccccc3c2n1` it was -5.3% (inactive); in that of `O=C(c1ccc(OC2CCN(Cc3ccccn3)CC2)cc1)N1CCCCCC1`, -0.7% (inactive); in that of `Cc1nc2sccn2c(=O)c1S(=O)(=O)NCCc1ccccc1`, -0.1% (inactive).
Take `CC(C)c1ccc(/C=C2\NC(=O)NC2=O)cc1`: the inhibition was -2.7% (inactive).
Turning to `CC(C)c1ccc(Cc2nnc(NCCCO)[nH]c2=O)cc1`, the inhibition was 3.6% (inactive).
As to `Cc1ccc(Cl)cc1NC(=O)C1CCCN(c2cnccn2)C1` (stereo not given), the inhibition is -2.8% (inactive).
On to `CCn1c(SCC(=O)NC2=NCCS2)nnc1C(C)NC(=O)c1ccccc1F` (stereo not given), for which the inhibition was 0.1% (inactive).
With `COC(=O)c1ccc(NC(=O)CSc2nncn2-c2cccnc2)cc1`, the inhibition is 0.4% (inactive).
Regarding `O=C(CN1C(=O)C2C3C=CC(C3)C2C1=O)NCCc1ccccc1Cl` (stereo not given), the inhibition was -1.9% (inactive).
On to `Cc1cccc(NC(=S)NC(=O)c2ccc(Br)o2)c1`, for which the inhibition was 1.6% (inactive).
`Cc1ccc(NC(=O)CN(C)C(=O)c2ccc(Br)o2)cc1`: the inhibition was -4.8% (inactive).
As to `O=C1C(Cc2ccc(O)cc2)NC(=S)N1Cc1ccccc1` (stereo not given), the inhibition was -3.3% (inactive).
Regarding `Fc1ccc(-n2c(Cc3ccccc3)nnc2SCc2nc(-c3ccc(Cl)cc3)no2)cc1`, the inhibition is -0.4% (inactive).
Regarding `CC(C)c1nc2ccc(C(=O)O)cc2[nH]1`, the inhibition was -6% (inactive).
Consider `COc1ccc(CCNC(=O)c2c(C)nn(-c3ccccc3)c2Cl)cc1`, for which the inhibition is -1.7% (inactive).
With `CC(=O)NC1=NN(C(C)=O)C(C)(c2ccc(Cl)s2)S1` (stereo not given), the inhibition is 23.7% (active).
As to `CN(Cc1ccccc1)S(=O)(=O)c1nnc(NC(=O)c2ccccc2F)s1`, the inhibition was 4.7% (inactive).
Take `COc1ccccc1N1CCN(C(=O)c2cc(=O)c3cc(C)ccc3o2)CC1`: the inhibition is 17.9% (inactive).
For the molecule `Cc1cnc(NC(=O)c2ccccn2)s1`, the inhibition is 8.9% (inactive).
Turning to `Cc1ccc(SCCC(=O)OCC(=O)Nc2ncc(Cl)cc2Cl)cc1`, the inhibition was -3.3% (inactive).
The value for `Cc1ccc(C2CC(=O)NC(SCC(=O)OCc3ccccc3)=C2C#N)o1` (stereo not given) was -14.2% (inactive); that for `Cn1c(Nc2cccc(Cl)c2)nc2ccccc21` was 4.2% (inactive); that for `O=C(COc1ccc(Cl)cc1)Nc1ccc2oc(=O)ccc2c1` was -4.8% (inactive).
